# In the supplement of paper PMC4466140:
# Target: AgAbp1
# Assay: SPOT peptide array binding signal intensity (averaged, normalized) (arbitrary units (background-subtracted, floor 0; scale differs between SH3 domains)); higher = stronger binding of the SH3 domain to the peptide
# Procedure, shortened: (§1)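 Peptides were synthetic 15-mers on cellulose membranes, with every cysteine replaced by serine. They were incubated overnight at 4°C with GST-SH3 domains from four yeast species at 10 μg/ml in TBS-based blocking buffer. Binding signal, the replicate-averaged normalized and background-subtracted spot intensity, is in arbitrary units that differ between domains.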
row,Binder,SPOT peptide array binding signal intensity
1,VGFRLALKFPSRITG,156

# Target: AgBbc1
# Assay: as above
# Procedure, shortened: as §1
row,Binder,SPOT peptide array binding signal intensity
1,VGFRLALKFPSRITG,89.2

# Target: AgBem1-D1
# Assay: as above
# Procedure, shortened: as §1
row,Binder,SPOT peptide array binding signal intensity
1,VGFRLALKFPSRITG,596

# Target: AgBzz1-D1
# Assay: as above
# Procedure, shortened: as §1
row,Binder,SPOT peptide array binding signal intensity
1,VGFRLALKFPSRITG,231

# Target: AgBzz1-D2
# Assay: as above
# Procedure, shortened: as §1
row,Binder,SPOT peptide array binding signal intensity
1,VGFRLALKFPSRITG,180

# Target: AgCyk3
# Assay: as above
# Procedure, shortened: as §1
row,Binder,SPOT peptide array binding signal intensity
1,VGFRLALKFPSRITG,107

# Target: AgFus1
# Assay: as above
# Procedure, shortened: as §1
row,Binder,SPOT peptide array binding signal intensity
1,VGFRLALKFPSRITG,3790

# Target: AgHof1
# Assay: as above
# Procedure, shortened: as §1
row,Binder,SPOT peptide array binding signal intensity
1,VGFRLALKFPSRITG,137

# Target: AgHse1
# Assay: as above
# Procedure, shortened: as §1
row,Binder,SPOT peptide array binding signal intensity
1,VGFRLALKFPSRITG,3050

# Target: AgLsb1
# Assay: as above
# Procedure, shortened: as §1
row,Binder,SPOT peptide array binding signal intensity
1,VGFRLALKFPSRITG,17.2

# Target: AgLsb4
# Assay: as above
# Procedure, shortened: as §1
row,Binder,SPOT peptide array binding signal intensity
1,VGFRLALKFPSRITG,1990

# Target: AgMyo5
# Assay: as above
# Procedure, shortened: as §1
row,Binder,SPOT peptide array binding signal intensity
1,VGFRLALKFPSRITG,9.5

# Target: AgNbp2
# Assay: as above
# Procedure, shortened: as §1
row,Binder,SPOT peptide array binding signal intensity
1,VGFRLALKFPSRITG,1370

# Target: AgRvs167
# Assay: as above
# Procedure, shortened: as §1
row,Binder,SPOT peptide array binding signal intensity
1,VGFRLALKFPSRITG,55.5

# Target: AgSho1
# Assay: as above
# Procedure, shortened: as §1
row,Binder,SPOT peptide array binding signal intensity
1,VGFRLALKFPSRITG,2510

# Target: AgSla1-D1-D2
# Assay: as above
# Procedure, shortened: as §1
row,Binder,SPOT peptide array binding signal intensity
1,VGFRLALKFPSRITG,505

# Target: AgSla1-D3
# Assay: as above
# Procedure, shortened: as §1
row,Binder,SPOT peptide array binding signal intensity
1,VGFRLALKFPSRITG,31

# Target: CaAbp1-D1
# Assay: as above
# Procedure, shortened: as §1
row,Binder,SPOT peptide array binding signal intensity
1,VGFRLALKFPSRITG,766

# Target: CaAbp1-D2
# Assay: as above
# Procedure, shortened: as §1
row,Binder,SPOT peptide array binding signal intensity
1,VGFRLALKFPSRITG,1210

# Target: CaBbc1
# Assay: as above
# Procedure, shortened: as §1
row,Binder,SPOT peptide array binding signal intensity
1,VGFRLALKFPSRITG,179

# Target: CaBem1-D1
# Assay: as above
# Procedure, shortened: as §1
row,Binder,SPOT peptide array binding signal intensity
1,VGFRLALKFPSRITG,147

# Target: CaBzz1-D1
# Assay: as above
# Procedure, shortened: as §1
row,Binder,SPOT peptide array binding signal intensity
1,VGFRLALKFPSRITG,976

# Target: CaBzz1-D2
# Assay: as above
# Procedure, shortened: as §1
row,Binder,SPOT peptide array binding signal intensity
1,VGFRLALKFPSRITG,473

# Target: CaCyk3
# Assay: as above
# Procedure, shortened: as §1
row,Binder,SPOT peptide array binding signal intensity
1,VGFRLALKFPSRITG,118

# Target: CaFus1
# Assay: as above
# Procedure, shortened: as §1
row,Binder,SPOT peptide array binding signal intensity
1,VGFRLALKFPSRITG,5990

# Target: CaHof1
# Assay: as above
# Procedure, shortened: as §1
row,Binder,SPOT peptide array binding signal intensity
1,VGFRLALKFPSRITG,13.8

# Target: CaHse1
# Assay: as above
# Procedure, shortened: as §1
row,Binder,SPOT peptide array binding signal intensity
1,VGFRLALKFPSRITG,966

# Target: CaLsb1
# Assay: as above
# Procedure, shortened: as §1
row,Binder,SPOT peptide array binding signal intensity
1,VGFRLALKFPSRITG,25

# Target: CaLsb4
# Assay: as above
# Procedure, shortened: as §1
row,Binder,SPOT peptide array binding signal intensity
1,VGFRLALKFPSRITG,716

# Target: CaMyo5
# Assay: as above
# Procedure, shortened: as §1
row,Binder,SPOT peptide array binding signal intensity
1,VGFRLALKFPSRITG,105

# Target: CaNbp2
# Assay: as above
# Procedure, shortened: as §1
row,Binder,SPOT peptide array binding signal intensity
1,VGFRLALKFPSRITG,2320

# Target: CaRvs167
# Assay: as above
# Procedure, shortened: as §1
row,Binder,SPOT peptide array binding signal intensity
1,VGFRLALKFPSRITG,703

# Target: CaRvs167-3
# Assay: as above
# Procedure, shortened: as §1
row,Binder,SPOT peptide array binding signal intensity
1,VGFRLALKFPSRITG,2360

# Target: CaSho1
# Assay: as above
# Procedure, shortened: as §1
row,Binder,SPOT peptide array binding signal intensity
1,VGFRLALKFPSRITG,3450

# Target: CaSla1-D1-D2
# Assay: as above
# Procedure, shortened: as §1
row,Binder,SPOT peptide array binding signal intensity
1,VGFRLALKFPSRITG,108

# Target: CaSla1-D3
# Assay: as above
# Procedure, shortened: as §1
row,Binder,SPOT peptide array binding signal intensity
1,VGFRLALKFPSRITG,782

# Target: ScAbp1
# Assay: as above
# Procedure, shortened: as §1
row,Binder,SPOT peptide array binding signal intensity
1,VGFRLALKFPSRITG,137

# Target: ScBbc1
# Assay: as above
# Procedure, shortened: as §1
row,Binder,SPOT peptide array binding signal intensity
1,VGFRLALKFPSRITG,11.5

# Target: ScBem1-D1
# Assay: as above
# Procedure, shortened: as §1
row,Binder,SPOT peptide array binding signal intensity
1,VGFRLALKFPSRITG,60

# Target: ScBzz1-D1
# Assay: as above
# Procedure, shortened: as §1
row,Binder,SPOT peptide array binding signal intensity
1,VGFRLALKFPSRITG,188

# Target: ScBzz1-D2
# Assay: as above
# Procedure, shortened: as §1
row,Binder,SPOT peptide array binding signal intensity
1,VGFRLALKFPSRITG,649

# Target: ScCyk3
# Assay: as above
# Procedure, shortened: as §1
row,Binder,SPOT peptide array binding signal intensity
1,VGFRLALKFPSRITG,137

# Target: ScFus1
# Assay: as above
# Procedure, shortened: as §1
row,Binder,SPOT peptide array binding signal intensity
1,VGFRLALKFPSRITG,3260

# Target: ScHof1
# Assay: as above
# Procedure, shortened: as §1
row,Binder,SPOT peptide array binding signal intensity
1,VGFRLALKFPSRITG,7.5

# Target: ScHse1
# Assay: as above
# Procedure, shortened: as §1
row,Binder,SPOT peptide array binding signal intensity
1,VGFRLALKFPSRITG,3980

# Target: ScLsb1
# Assay: as above
# Procedure, shortened: as §1
row,Binder,SPOT peptide array binding signal intensity
1,VGFRLALKFPSRITG,12

# Target: ScLsb2
# Assay: as above
# Procedure, shortened: as §1
row,Binder,SPOT peptide array binding signal intensity
1,VGFRLALKFPSRITG,38

# Target: ScLsb3
# Assay: as above
# Procedure, shortened: as §1
row,Binder,SPOT peptide array binding signal intensity
1,VGFRLALKFPSRITG,1230

# Target: ScLsb4
# Assay: as above
# Procedure, shortened: as §1
row,Binder,SPOT peptide array binding signal intensity
1,VGFRLALKFPSRITG,152

# Target: ScMyo3
# Assay: as above
# Procedure, shortened: as §1
row,Binder,SPOT peptide array binding signal intensity
1,VGFRLALKFPSRITG,8.5

# Target: ScMyo5
# Assay: as above
# Procedure, shortened: as §1
row,Binder,SPOT peptide array binding signal intensity
1,VGFRLALKFPSRITG,26.5

# Target: ScNbp2
# Assay: as above
# Procedure, shortened: as §1
row,Binder,SPOT peptide array binding signal intensity
1,VGFRLALKFPSRITG,1400

# Target: ScPex13
# Assay: as above
# Procedure, shortened: as §1
row,Binder,SPOT peptide array binding signal intensity
1,VGFRLALKFPSRITG,67.8

# Target: ScRvs167
# Assay: as above
# Procedure, shortened: as §1
row,Binder,SPOT peptide array binding signal intensity
1,VGFRLALKFPSRITG,180

# Target: ScSho1
# Assay: as above
# Procedure, shortened: as §1
row,Binder,SPOT peptide array binding signal intensity
1,VGFRLALKFPSRITG,3930

# Target: ScSla1-D1-D2
# Assay: as above
# Procedure, shortened: as §1
row,Binder,SPOT peptide array binding signal intensity
1,VGFRLALKFPSRITG,561

# Target: ScSla1-D3
# Assay: as above
# Procedure, shortened: as §1
row,Binder,SPOT peptide array binding signal intensity
1,VGFRLALKFPSRITG,246

# Target: SpAbp1-D1
# Assay: as above
# Procedure, shortened: as §1
row,Binder,SPOT peptide array binding signal intensity
1,VGFRLALKFPSRITG,658

# Target: SpBbc1
# Assay: as above
# Procedure, shortened: as §1
row,Binder,SPOT peptide array binding signal intensity
1,VGFRLALKFPSRITG,97.5

# Target: SpBzz1-D1
# Assay: as above
# Procedure, shortened: as §1
row,Binder,SPOT peptide array binding signal intensity
1,VGFRLALKFPSRITG,1110

# Target: SpBzz1-D2
# Assay: as above
# Procedure, shortened: as §1
row,Binder,SPOT peptide array binding signal intensity
1,VGFRLALKFPSRITG,111

# Target: SpCyk3
# Assay: as above
# Procedure, shortened: as §1
row,Binder,SPOT peptide array binding signal intensity
1,VGFRLALKFPSRITG,75

# Target: SpHof1
# Assay: as above
# Procedure, shortened: as §1
row,Binder,SPOT peptide array binding signal intensity
1,VGFRLALKFPSRITG,620

# Target: SpHof1-2
# Assay: as above
# Procedure, shortened: as §1
row,Binder,SPOT peptide array binding signal intensity
1,VGFRLALKFPSRITG,179

# Target: SpHof1-3
# Assay: as above
# Procedure, shortened: as §1
row,Binder,SPOT peptide array binding signal intensity
1,VGFRLALKFPSRITG,2110

# Target: SpHse1
# Assay: as above
# Procedure, shortened: as §1
row,Binder,SPOT peptide array binding signal intensity
1,VGFRLALKFPSRITG,1790

# Target: SpLsb1
# Assay: as above
# Procedure, shortened: as §1
row,Binder,SPOT peptide array binding signal intensity
1,VGFRLALKFPSRITG,40.5

# Target: SpLsb4
# Assay: as above
# Procedure, shortened: as §1
row,Binder,SPOT peptide array binding signal intensity
1,VGFRLALKFPSRITG,913

# Target: SpMyo1
# Assay: as above
# Procedure, shortened: as §1
row,Binder,SPOT peptide array binding signal intensity
1,VGFRLALKFPSRITG,41

# Target: SpNbp2
# Assay: as above
# Procedure, shortened: as §1
row,Binder,SPOT peptide array binding signal intensity
1,VGFRLALKFPSRITG,2320

# Target: SpPex13
# Assay: as above
# Procedure, shortened: as §1
row,Binder,SPOT peptide array binding signal intensity
1,VGFRLALKFPSRITG,578

# Target: SpRvs167
# Assay: as above
# Procedure, shortened: as §1
row,Binder,SPOT peptide array binding signal intensity
1,VGFRLALKFPSRITG,161

# Target: SpSla1-D1-D2
# Assay: as above
# Procedure, shortened: as §1
row,Binder,SPOT peptide array binding signal intensity
1,VGFRLALKFPSRITG,17

# Target: SpSla1-D3
# Assay: as above
# Procedure, shortened: as §1
row,Binder,SPOT peptide array binding signal intensity
1,VGFRLALKFPSRITG,260
